Screening data as filed in PubChem BioAssay.
NOMO-1 viab: STK33 inhibitor candidate reducing NOMO-1 cell viability; 7.5% of 37,000 active; NOMO-1 AML viability, CellTiter-Glo luminescence, 72 h; inhibition, % (no concentration beside the values); in the data active means inhibition above about 80%; inconclusive means no clear call, values can overlap the other calls
STK33 kin inh: human STK33 kinase inhibition. ADP-Glo luminescence, MBP substrate. inhibition, % at 12.5 µM. 0.44% of 27,000 active; in the data active means inhibition above about 20%; inconclusive means no clear call, values can overlap the other calls
Target sequence (Q9BYT3 whole entry, looked up): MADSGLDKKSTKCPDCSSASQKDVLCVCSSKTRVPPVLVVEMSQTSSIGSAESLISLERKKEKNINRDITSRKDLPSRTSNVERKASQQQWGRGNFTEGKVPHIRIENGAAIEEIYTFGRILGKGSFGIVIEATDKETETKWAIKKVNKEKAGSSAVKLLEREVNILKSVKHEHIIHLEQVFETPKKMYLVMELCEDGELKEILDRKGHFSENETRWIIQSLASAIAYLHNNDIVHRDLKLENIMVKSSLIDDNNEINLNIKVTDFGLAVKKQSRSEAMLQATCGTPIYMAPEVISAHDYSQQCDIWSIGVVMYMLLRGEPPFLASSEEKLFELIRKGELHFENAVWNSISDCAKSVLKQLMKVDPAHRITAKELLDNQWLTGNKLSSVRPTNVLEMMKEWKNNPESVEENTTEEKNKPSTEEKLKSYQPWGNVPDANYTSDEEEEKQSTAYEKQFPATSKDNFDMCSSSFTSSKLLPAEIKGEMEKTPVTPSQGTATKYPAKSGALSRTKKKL
PD-1 reverse act: reversal of PD-1 mediated T-cell inhibition; primary human CD4 T cells, PD-L1 beads, CellTiter-Glo 96 h; activation, % (test concentration not listed); 29,000 tested, under 10 active; call rule not given here;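 further: 0% = median vehicle wells and 100% = positive control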
Starred values were filed as active, the others as inactive; ! = not confirmed by another sample. Many of the other results were omitted from the sample, so hits are more common in it than they were.

Results for FC(F)(F)C1(C(F)(F)F)N=C(c2ccccc2)NC(c2ccccc2)=N1 ?
NOMO-1 viab: 48; PD-1 reverse act: -1

Results for C[C@H]1CN([C@@H](C)CO)C(=O)c2cc(NS(=O)(=O)c3ccccc3)ccc2O[C@H]1CN(C)Cc1ccc(C(=O)Nc2ccccc2N)cc1 ?
NOMO-1 viab: inconclusive; PD-1 reverse act: -2

Results for COc1ccc(NC(=O)Nc2ccc3c(c2)CC(=O)N([C@H](C)CO)C[C@H](C)[C@H](CN(C)Cc2ccc(Cl)c(Cl)c2)O3)cc1 ?
NOMO-1 viab: 69; STK33 kin inh: -2; PD-1 reverse act: 2

Results for COc1cccc(S(=O)(=O)NCc2ccc(C(=O)Nc3ccc(Cl)cc3)cc2)c1 ?
NOMO-1 viab: 17; STK33 kin inh: 2; PD-1 reverse act: -1

How did CC(=O)O[C@@H]1CC[C@@]2(C)C(C[C@@H](OC(C)=O)[C@@]3(C)C4=CC(=O)O[C@@H](c5ccoc5)[C@]4(C)CCC23)C1(C)C (stereo partly drawn) do in these assays?
NOMO-1 viab: 66; STK33 kin inh: 3

How did O=C(CC1(O)C(=O)N(Cc2cccc3ccccc23)c2ccccc21)c1ccc(F)cc1 (stereo not drawn) do in these assays?
NOMO-1 viab: 84*; STK33 kin inh: 2

What do the screens show for `COc1ccc(S(=O)(=O)Nc2ccc3c(c2)CC(=O)N([C@H](C)CO)C[C@@H](C)[C@H](CN(C)Cc2ccc(Cl)c(Cl)c2)O3)cc1`?
NOMO-1 viab: 112*; STK33 kin inh: 3; PD-1 reverse act: 0

How did COc1ccc(CC(N)C(=O)N[C@H]2[C@@H](O)[C@H](n3cnc4c(N(C)C)ncnc43)O[C@@H]2CO)cc1 (stereo partly drawn) do in these assays?
NOMO-1 viab: 98*; STK33 kin inh: 0; PD-1 reverse act: -25

Results for COc1cc2ncnc(Nc3cccc(Cl)c3)c2cc1OC ?
NOMO-1 viab: 89*!; STK33 kin inh: 15; PD-1 reverse act: 1

How did C[C@@H]1CN([C@@H](C)CO)C(=O)c2cccc(NC(=O)Nc3ccccc3)c2O[C@@H]1CN(C)Cc1ccc2c(c1)OCO2 do in these assays?
NOMO-1 viab: 35

How did CN(C)S(=O)(=O)c1ccc2c(c1)/C(=C/c1cc3c([nH]1)CCCC3)C(=O)N2 do in these assays?
NOMO-1 viab: 73; STK33 kin inh: 22; PD-1 reverse act: 0

What do the screens show for `Cc1nc(SCC(=O)Nc2ccc(Br)cc2)n[nH]1`?
NOMO-1 viab: 20; STK33 kin inh: -4; PD-1 reverse act: 0

Results for CN(C)/C=C/C(=O)c1ccc2c(c1)CCO2 ?
NOMO-1 viab: 110*; PD-1 reverse act: 0

How did Cc1noc(C)c1S(=O)(=O)Nc1ccc2c(c1)C(=O)N([C@H](C)CO)C[C@H](C)[C@H](CN(C)Cc1ccc(C(=O)Nc3ccccc3N)cc1)OCCCC[C@@H](C)O2 do in these assays?
NOMO-1 viab: 139*; PD-1 reverse act: 0

Results for C[C@@H]1CCCCO[C@@H](CN(C)Cc2ccc(C(=O)Nc3ccccc3N)cc2)[C@@H](C)CN([C@H](C)CO)C(=O)c2cc(NS(C)(=O)=O)ccc2O1 ?
NOMO-1 viab: inconclusive; PD-1 reverse act: 1

How did C[C@@H]1CN([C@@H](C)CO)C(=O)Cc2cc(NC(=O)CCCCCC(=O)Nc3ccccc3N)ccc2O[C@@H]1CN(C)C(=O)Nc1ccccc1 do in these assays?
NOMO-1 viab: 4; PD-1 reverse act: 1

What do the screens show for `COc1ccc(NC(=O)Nc2cccc3c2O[C@@H](CN(C)Cc2ccc(-c4ccccc4)cc2)[C@H](C)CN([C@@H](C)CO)C3=O)cc1`?
NOMO-1 viab: 18

What do the screens show for `C[C@H](CO)N1C[C@H](C)[C@H](CN(C)Cc2ccccc2)Oc2ccc(NS(=O)(=O)c3ccccc3)cc2C1=O`?
NOMO-1 viab: -11; PD-1 reverse act: 0

Results for O=C(Nc1sc2c(c1C(=O)NCc1cccnc1)CCCC2)c1ccc([N+](=O)[O-])cc1 ?
NOMO-1 viab: 9; STK33 kin inh: 2; PD-1 reverse act: 2

Results for Cc1ccc(S(=O)(=O)N(C)C[C@@H]2Oc3ccc(NC(=O)C4CC4)cc3CC(=O)N([C@H](C)CO)C[C@H]2C)cc1 ?
NOMO-1 viab: 11; STK33 kin inh: -2; PD-1 reverse act: 0

What do the screens show for `COc1ccc(CN2C(=O)C(O)(CC(=O)c3cccnc3)c3ccccc32)cc1OC` (stereo not drawn)?
NOMO-1 viab: 106*; STK33 kin inh: -6; PD-1 reverse act: -4

What do the screens show for `Cc1cc(=O)c2c(O)c(C)c(O)cc2o1`?
NOMO-1 viab: -4; STK33 kin inh: 5

How did COc1cc(NC(=O)C(C)Oc2cccc(Cl)c2)c(C(=O)O)cc1OC (stereo not drawn) do in these assays?
NOMO-1 viab: -4; STK33 kin inh: 6

Results for C=CCN1C(=O)[C@@]2(O[C@@H](CCn3cc(CCO)nn3)[C@H]([Si](C)(C)c3ccc(OC)cc3)[C@H]2C)c2cc(N3C(=O)c4cccc5cccc3c45)ccc21 ?
STK33 kin inh: 7

How did CCOC(=O)c1ccc(NC(=O)CSc2nc3ccccc3c(=O)[nH]2)cc1 do in these assays?
STK33 kin inh: 2

What do the screens show for `COc1cccc2cc(C(=O)C3C(=O)C(=O)N(CCCN(C)C)C3c3ccccc3F)oc12` (stereo not drawn)?
NOMO-1 viab: 2; STK33 kin inh: -3; PD-1 reverse act: 1

How did CNc1ccccc1C(=O)N1CCc2c([nH]c3ccccc23)C1=O do in these assays?
NOMO-1 viab: 95*; STK33 kin inh: 2

How did C=C1C(=O)O[C@H]2[C@H]1[C@@H](OC(=O)C(C)(O)CCl)C(OC(C)=O)/C(C(=O)OC)=C\CC[C@@]1(C)O[C@H]21 (stereo partly drawn) do in these assays?
NOMO-1 viab: 109*; STK33 kin inh: 0; PD-1 reverse act: -12

Results for COc1ccc(-c2nnc3c4ccccc4c(C)nn23)cc1S(=O)(=O)NCc1ccccc1 ?
NOMO-1 viab: 47; STK33 kin inh: 3; PD-1 reverse act: 0

Results for COC(=O)c1ccc(NC(=O)C2Cc3ccccc3CN2S(=O)(=O)c2ccc(F)cc2)cc1 (stereo not drawn) ?
NOMO-1 viab: 21; STK33 kin inh: 2; PD-1 reverse act: 1

Results for COc1ccc(C2=Nc3ccccc3SC(c3ccccc3)C2)cc1 (stereo not drawn) ?
NOMO-1 viab: 113*; PD-1 reverse act: -1

What do the screens show for `COc1ccc2cc(Br)ccc2c1CC(=O)Nc1cccnc1`?
NOMO-1 viab: -4; STK33 kin inh: -3; PD-1 reverse act: 0

Results for COc1ccc(CCN=Cc2ccc3c(c2)OCO3)cc1OC ?
NOMO-1 viab: 30; PD-1 reverse act: 0

Results for CCOc1ccccc1CNc1nc2nc3c(c(=O)n2[nH]1)CCC3 ?
NOMO-1 viab: 27; STK33 kin inh: -3

What do the screens show for `Cc1cc2nc(Sc3c([N+](=O)[O-])nc(C)n3Cc3ccccc3)[nH]c2cc1C`?
NOMO-1 viab: 107*; STK33 kin inh: 0; PD-1 reverse act: -15

Results for C[C@H](CO)N1C[C@H](C)[C@@H](CN(C)Cc2ccc(Oc3ccccc3)cc2)Oc2ccc(NC(=O)Nc3ccc(C(F)(F)F)cc3)cc2C1=O ?
NOMO-1 viab: 128*

Results for C=C1C(=O)O[C@H]2[C@H]1[C@@H](OC(=O)/C(C)=C\C)C(OC(C)=O)/C(C(=O)OC)=C\CC[C@@]1(C)O[C@H]21 (stereo partly drawn) ?
NOMO-1 viab: 109*; STK33 kin inh: 2; PD-1 reverse act: -13
